TIM10 inh – inhibits growth of TIM10 yeast strain | S. cerevisiae TIM10 strain growth, BacTiter-Glo luminescence, 24 h | inhibition, % at 10 µM | actives 1.4% (n = 330,000);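 active means inhibition of 40% or more at the single tested concentration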;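 further: wild-type TIM10 isogenic control strain grown at permissive 25 °C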
NLRP3 yeast inh – inhibitors of NALP3 inflammasome in yeast. Yeast reconstituted NLRP3/ASC/caspase-1, beta-gal luminescence, 24 h. inhibition, % at 10 µM. actives 0.39% (n = 330,000). AID 2825;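 active means inhibition of 50% or more; inactive means inhibition below 50%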
SKKanGAS inh – inhibitors of SKKanGAS S. pyogenes growth in kanamycin (SK-promoter or general growth effect); BacTiter-Glo, 6 h; AID 1662; actives 1.3% (n = 300,000); inhibition, % at 7.5 µM;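 active means mean replicate score, as percent of positive control median, at least 50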;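 further: strain carries kanamycin resistance gene driven by streptokinase promoter and grows in 40 µg/ml kanamycin; loss of luminescence reflects streptokinase promoter inhibition or plain growth inhibition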
tim23-1 inh – growth inhibitors of tim23-1 mutant yeast. inhibition, % at 20 µM. AID 463212. actives 1.3% (n = 330,000). S. cerevisiae tim23-1 growth, BacTiter-Glo luminescence, 24 h;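 active means growth inhibition of the mutant yeast at or above 50%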;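 further: temperature-sensitive mutant grown at 25 °C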
tim10-1 inh – tim10-1 yeast growth inhibition; inhibition, % at 20 µM; AID 463190; S. cerevisiae tim10-1 ts strain growth, BacTiter-Glo, 24 h; actives 2.2% (n = 330,000);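 active means inhibition of at least 40%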;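 further: mutant grown at 25 °C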
PfHsp90 yeast 2 – growth inhibition of yeast expressing Plasmodium Hsp90; AID 504621; actives 0.32% (n = 310,000); inhibition, % at 9.4 µM; S. cerevisiae expressing PfHsp90, BacTiter-Glo ATP, 48 h; yeast lacking PDR1 and PDR3 efflux regulators;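 active means every replicate shows inhibition above about 80%, whatever the replicate mean, limit read from the data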
A number is an active result; . = inactive; / = no result given. This is a sample that favours compounds with a hit; in the whole collection about 4.5% have one here.

SMILES	TIM10 inh	NLRP3 yeast inh	SKKanGAS inh	tim23-1 inh	tim10-1 inh	PfHsp90 yeast 2
CC(Oc1ccccc1)C(=O)Nc1cccc(NC(=O)c2ccco2)c1 (stereo not given)	.	.	.	.	.	.
Cc1ccc(NC(=S)NCCc2ccc(F)cc2)c(C)c1	.	.	.	.	.	.
COc1ccc2ccc3c(c2c1)N=CC1(O3)N(C)c2ccccc2C1(C)C (stereo not given)	.	.	93	.	.	.
O=C1C(=Cc2cccs2)C(=O)c2ccccc21	.	.	.	.	.	.
CCc1ccc(OCC(=O)NNC(=S)NC(=O)C2CC2)c(Br)c1	.	.	/	.	.	108
CCCOc1ccc(C(=O)NNC(=S)NC(=O)c2ccco2)cc1	.	.	104	.	.	.
COc1cccc(C=NNc2nc3ccccc3s2)c1OC	/	/	/	/	/	.
Cc1ccc2sc(NNC(=O)c3cc(=O)c4ccccc4o3)nc2c1C	.	.	86.0	.	.	.
Cc1cc(/C=C2/C(=N)N3C(=NC2=O)SN=C3S(C)(=O)=O)c(C)n1-c1ccccc1F	.	.	56	.	.	.
Cc1cc(C)c2sc(C)[n+](CCCS(=O)(=O)[O-])c2c1	.	.	.	.	.	.
COc1ccccc1C(=O)NC(=S)Nc1ccc(N2CCN(C(=O)c3ccco3)CC2)cc1	.	.	88	.	.	.
COC(=O)c1c(C)[nH]c(C(=O)OCC(=O)N(CC(C)C)c2c(N)n(Cc3ccccc3)c(=O)[nH]c2=O)c1C	.	.	67	.	.	.
CN(Cc1ccc(N(C)C)cc1)C(=O)c1cc2ccccc2o1	.	.	60	.	.	.
CC(Oc1ccc(Cl)cc1)C(=O)NNC(=S)NC(=O)c1ccco1 (stereo not given)	.	.	92	.	.	103
COc1cccc(C(=O)NNC(=O)c2ccccc2)c1	.	.	.	.	.	.
O=C(NC1CCN(C(=O)c2cccc([N+](=O)[O-])c2)CC1)c1ccccc1	.	.	.	.	.	.
O=c1c2c([nH]n1-c1ccccc1)CCSC2	.	.	.	.	.	.
COC(=O)c1cccnc1-n1c(=O)c2cccnc2n(Cc2cccc([N+](=O)[O-])c2)c1=O	.	.	.	.	.	.
O=C1C=CC(=O)N1c1ccc(OC(F)F)cc1	/	/	/	/	/	127
CN(C)CCCn1c2c3ccccc3ccc2c2oc(=O)c3ccccc3c21	/	/	/	/	/	.
Cc1cc(Cl)ccc1C(=O)C1CCCN(C(=O)c2cncs2)C1 (stereo not given)	.	.	.	.	.	96
Cc1ccc(C)c(NC(=O)CSc2nc3nc(-c4cccs4)cc(C(F)(F)F)c3c(=O)[nH]2)c1	.	.	57	.	.	.
CCN(CC)c1ccc(C(=C2C=CC(=[N+](CC)CC)C=C2)c2ccccc2)cc1	/	/	/	/	/	147
COc1cc(C(=O)NNC(=O)/C=C/c2ccccc2)cc(OC)c1OC	.	.	/	.	.	.
O=C(C1CCCCC1)N1CCC(c2nc3c(nnn3Cc3c(F)cccc3Cl)c(=O)[nH]2)CC1	.	.	68	.	.	.
SMILES	TIM10 inh	NLRP3 yeast inh	SKKanGAS inh	tim23-1 inh	tim10-1 inh	PfHsp90 yeast 2
O=C(CN1CCN(C(c2ccccc2)c2ccccc2)CC1)N1CCOCC1	.	.	.	.	.	.
O=C(O)CCNS(=O)(=O)c1cccc2nsnc12	.	.	/	.	.	.
O=C(CN1C(=O)NC(CCc2ccccc2)C1=O)Nc1cccc(Br)c1 (stereo not given)	.	.	/	.	.	.
CC(=O)Nc1ccc(SC[C@H](C)CN2CC[C@H](C(C)(C)C)CCC2=O)cc1	.	.	/	.	.	.
Cn1cc(Cl)c(C(=O)OCC(=O)Nc2cccc(Cl)c2)n1	.	.	.	.	.	.
O=C(NNC(=S)NC(=O)c1ccco1)c1ccc(F)cc1	.	.	83	.	.	.
COc1ccc(C(=O)O)cc1S(=O)(=O)Nc1ccc(Oc2ccccc2)cc1	.	.	/	.	.	.
CC(C)(C)c1ccc(C(=O)CC(=O)c2cc(Cl)ccc2O)cc1	.	.	91	.	.	.
CCn1c(=O)c(C(=O)NNC(=O)Cc2ccccc2)c(O)c2ccccc21	.	.	54	.	.	.
CCCCC(Sc1nc(C)c(Cc2ccccc2)c(=O)[nH]1)C(=O)O (stereo not given)	.	.	.	.	.	.
Cc1ccc(OCC(=O)Nc2nc(-c3ccccn3)cs2)c(C)c1	.	.	97	.	.	.
NS(=O)(=O)c1cccc(NC(=O)CCCC2CCCCC2)c1	.	.	.	.	.	.
O=C(COc1ccc(F)cc1)Nc1nc(-c2ccccn2)cs1	.	.	69	.	.	.
Nc1cc(=O)nc(SCC(=O)N2CCN(c3ccccc3)CC2)n1-c1ccc(F)cc1	.	.	.	.	.	.
Cc1nc(-c2ccccn2)nc(SCC(=O)c2ccccc2)c1Cl	.	.	93	.	.	.
Fc1ccc(N/N=C/c2cccnc2)c(F)c1	.	.	.	.	.	.
Cc1cc(C(=O)Nc2nc(-c3ccccn3)cs2)ccc1[N+](=O)[O-]	.	.	91.4	.	.	.
O=S(=O)(Nc1ccc(N=Nc2ccc(O)c3ccccc23)cc1)c1ccccc1	.	.	96.0	.	.	.
O=c1[nH]cnc2c1c(-c1ccccc1)cn2-c1ccccc1	.	.	.	.	.	.
Cc1noc(C)c1NC(=O)Nc1cccc2c1O[C@@H](CN(C)C(=O)Nc1ccc3c(c1)OCO3)[C@@H](C)CN([C@H](C)CO)C2=O	.	.	/	.	.	.
COc1ccc(Cl)cc1NC(=O)CSc1nnc(COc2ccccc2)n1N	.	.	.	.	.	.
O=C(Cc1cccc2ccccc12)N1CCN(c2ncccn2)CC1	.	.	.	.	.	.
C[C@H]1c2cccc(O)c2C(O)=C2C(=O)[C@]3(O)C(O)=C(C(N)=O)C(=O)[C@@H](N(C)C)[C@@H]3[C@@H](O)[C@@H]21	.	.	96.8	.	.	.
CN(C(=O)COC(=O)Cn1cnc2ccccc21)C1CCCCC1	.	.	/	.	.	/
NC(=O)NC(=O)CSc1nc2sc(-c3ccccc3)cc2c(=O)n1-c1ccccc1	.	.	62	.	.	/
SMILES	TIM10 inh	NLRP3 yeast inh	SKKanGAS inh	tim23-1 inh	tim10-1 inh	PfHsp90 yeast 2
CSc1cccc(NC(=S)NC(=O)CCc2ccccc2)c1	.	.	60	.	.	.
CC(=O)Nc1cccc(NC(=O)CS(=O)(=O)c2cn(CC(=O)N3CCCC3)c3ccccc23)c1	.	.	.	.	.	.
Cc1ccccc1C(=O)Nc1cc(NC(=O)c2ccccc2C)cc(C(=O)O)c1	.	.	.	.	.	.
CCc1cccc2sc(N(CCCN3CCOCC3)C(=O)CS(=O)(=O)c3ccccc3)nc12	.	.	.	.	.	.
O=[N+]([O-])c1ccc(OCn2cncn2)cc1	.	.	.	.	.	.
O=C(c1ccc(-c2ccccc2)c(F)c1)C1CCCN(C(=O)c2cncs2)C1 (stereo not given)	.	.	.	.	.	89
CC1OC(CC(=O)O)CC2=C1C(=O)c1c(O)cccc1C2=O (stereo not given)	/	/	/	/	/	106
